GPR32 ag – agonists of human resolvin D1 receptor DRV1 (GPR32) | activation, % at 76.9 µM | actives 2.5% (n = 48,000) | CHO-K1 GPR32 beta-arrestin PathHunter luminescence, 90 min; zero percent set by DMSO-only wells;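 active = activation of at least 60% and not above a set upper limit, about 1 call in 100 departs from these limits; inconclusive = activation of 40% to 60%, or above that upper limit; inactive = activation under 40%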; also: 0% is about no effect
Target sequence (O75388 whole entry, looked up): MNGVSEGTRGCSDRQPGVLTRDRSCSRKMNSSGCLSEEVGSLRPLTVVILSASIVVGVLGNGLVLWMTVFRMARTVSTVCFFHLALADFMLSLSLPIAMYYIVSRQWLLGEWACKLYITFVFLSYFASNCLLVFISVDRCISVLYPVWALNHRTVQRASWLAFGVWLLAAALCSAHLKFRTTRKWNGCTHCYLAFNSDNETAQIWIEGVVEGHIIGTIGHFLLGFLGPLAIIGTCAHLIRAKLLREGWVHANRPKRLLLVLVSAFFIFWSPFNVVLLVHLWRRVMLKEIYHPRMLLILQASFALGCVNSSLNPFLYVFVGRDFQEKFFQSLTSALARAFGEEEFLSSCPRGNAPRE
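Beta-arrestin recruitment read-out: luminescence from complemented beta-Gal in CHO-K1 GPR32 PathHunter cells, measured 1 h after detection reagent at ambient temperature following 90 min compound exposure at 37 °C; DMSO served as basal (EC0) control.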
FH mod – Identification of activators of human fumarate hydratase by quantitative high-throughput screening | FH coupled MDH/diaphorase resazurin fluorescence, 15 min | Potency, µM (highest dose often 79.9 µM), inactives show at the highest dose activity change, negative = inhibition, most hits filed as inhibitors | actives 0.22% (n = 54,000); also: potency is read from the fitted curve at half-maximal effect; % is scaled to controls: 0 for no effect and ±100 for the full control effect; the screen sought activators but most active calls are inhibition curves; nearly all actives have a fitted effect of over 45% in size
SKOV3 invasion – ovarian cancer metastasis inhibition, 3D TME model; Potency, µM (doses to about 45.8 µM), for inactives: top-dose activity change, negative = inhibition, most hits filed as inhibitors; AID 1963576; SKOV3ip1-GFP adhesion/invasion on 3D omental model, fluorescence; actives 0.1% (n = 46,000);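 also: potency is read from the fitted curve at half-maximal effect; plate controls were DMSO wells for no effect and tomatine positive control wells for full effect; nearly all actives have a fitted effect of over 65% in size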
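Primary human omental fibroblast/mesothelial 3D culture pre-formed 48 h. SKOV3ip1-GFP cells added with compounds (0.36-46 umol/L), incubated 2 h RT/16 h 37 C, fixed; GFP cells quantified at 488/509 nm.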
NTMT1 inh – blocks human N-terminal methyltransferase 1 activity; Q9BV86; NTMT1 MTase-Glo SAH luminescence, purified enzyme; Potency, µM (highest dose often 114 µM), without a hit: top-dose activity change, negative = inhibition, actives largely listed as inhibitors; actives 2.5% (n = 59,000);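 also: potency is read from the fitted curve at half-maximal effect; plate controls were DMSO vehicle for no effect and no enzyme for full effect; nearly all actives have a fitted effect of over 65% in size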
Target sequence (Q9BV86 whole entry, looked up): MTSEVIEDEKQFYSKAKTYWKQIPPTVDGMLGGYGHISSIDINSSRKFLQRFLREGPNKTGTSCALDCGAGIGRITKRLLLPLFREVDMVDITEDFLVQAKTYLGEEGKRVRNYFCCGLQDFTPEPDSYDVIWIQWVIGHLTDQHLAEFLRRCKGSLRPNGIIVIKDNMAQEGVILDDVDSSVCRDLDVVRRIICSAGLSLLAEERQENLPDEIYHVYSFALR
* = called active by the depositor; i = inactive; ? = inconclusive; nt = not tested or not shown; ! = not active in a repeat; [ ] = another dose, or the depositor's remark. A selection: hits, their analogues and other compounds. The true share with any hit is near 3.9%. Unless noted, calls follow the shape of the dose curve; as a rule, active = well fitted curve in the direction sought with a large enough effect; inconclusive = small, poorly fitted or top-dose-only effect, or another doubt; inactive = no such curve, though single readings can be large; an effect the other way counts as inactive or inconclusive.

SMILES	GPR32 ag	FH mod	SKOV3 invasion	NTMT1 inh
CC(C)=CC[C@@H](O)C1=CC(=O)c2c(O)ccc(O)c2C1=O	nt	-5%[53.3 µM]	8%	50µM*!
O=C(O)C1=CC(=C(c2ccc(O)c(C(=O)O)c2)c2ccc(O)c(C(=O)O)c2)C=CC1=O	-15	16µM*	nt	nt
O=C(Nc1cccc(-c2cn3cccnc3n2)c1)c1cc(Br)ccc1Cl	83*	-1%	4%	8%
COc1cccc(OCc2cc(=O)n3c(-c4ccccc4)csc3n2)c1	121*	0%	20%	-6%
C[C@@H]1O[C@@H](O[C@H]2[C@H](O[C@H]3CC[C@@]4(C)C(CC[C@]5(C)C4C=C[C@]46OC[C@@]7(CCC(C)(C)C[C@H]74)[C@@H](O[C@@H]4O[C@@H](C)[C@H](O)[C@@H](O)[C@H]4O)C[C@]65C)[C@]3(C)CO)O[C@H](CO)[C@@H](O)[C@@H]2O[C@@H]2O[C@H](CO)[C@@H](O)[C@H](O)[C@H]2O)[C@H](O)[C@H](O)[C@H]1O (some centres not stated)	nt	-1%[20.6 µM]	nt	11%[12.6 µM]
Nc1nc(Nc2ccc3c(c2)CC[C@@H](N2CCCC2)CC3)nn1-c1cc2c(nn1)-c1ccccc1CCC2	nt	nt	nt	35µM*
O=[S+]([O-])(c1ccc2c(c1)OCCO2)N1CCN([S+](=O)([O-])c2c(F)cc(Br)cc2F)CC1	nt	nt	nt	6%[57.5 µM]
Cc1cccc(NS(=O)(=O)c2ccc3nc(-c4ccccc4)[nH]c3c2)c1C	86*	1%	i	3%
Cc1ccccc1-c1nc(CS(=O)(=O)CC(=O)NCCCc2ccccc2)c(C)o1	80*	-29%	5%	?
COc1ccc(NC(=O)Cn2cnc3ccc(S(=O)(=O)N4CCC(C)CC4)cc3c2=O)cc1OC	113*	-16%	?	-5%
CC(C)c1ccc(NS(=O)(=O)c2ccc3nc(-c4ccccc4)[nH]c3c2)cc1	110*	-1%	-2%	-16%
O=C(c1ccccc1)c1ccccc1NC(=O)c1ccccc1C(=O)O	-7	-14%	i	7%
COCCNc1nc(NCc2cccc(Cl)c2)c2cnn(C)c2n1	?	2%	-4%	-3%
CCCN(C(=O)Cc1c(C(=O)O)[nH]c2ccc(Cl)cc12)c1ccc(OCC)cc1	?	-6%	i	7%
CC(=O)c1ccc(NS(=O)(=O)c2ccc3[nH]c4c(c3c2)CCCCCC4)cc1	73*	?	i	-6%
OC(CC1c2ccccc2-c2cncn21)C1CCCCC1 (configuration not stated)	nt	13%	nt	5%[57.5 µM]
C/C=C1/CC2C(=O)Nc3cc(O)c(OC)cc3C(=O)N2C1 (configuration not stated)	nt	0%[53.3 µM]	nt	-10%[29.8 µM]
Cc1ccc(OCC(=O)Nc2cc(-c3nc4ccccc4[nH]3)ccc2C)c(C)c1	-6	7%	-16%	?
COc1cc2c(Oc3ccc4[nH]c(C)cc4c3F)ncnc2cc1OCCCN1CCCC1	nt	39%	8%	45µM*!
CCN(CC)S(=O)(=O)c1ccc2c(c1)N(CC(=O)NCCCN1CCN(c3cc(Cl)ccc3C)CC1)C(=O)CO2	78*	-11%	-26%	?
CCS(=O)(=O)N1CCc2cc(C(=O)N3CCN(c4cccc(C(F)(F)F)c4)CC3)ccc21	65*	-34%	-8%	-1%
CC1CCN(Cc2c(O)ccc3c(=O)c(Oc4ccccc4Cl)c(C(F)(F)F)oc23)CC1	-4	-13%	-5%	-3%
CCOC(=O)c1cccc(NC(=O)c2cc3cc4cc(OC)ccc4nc3s2)c1	101*	-1%	17%	-9%
N=C(N)c1ccc2nc(-c3cc(CC(=O)N[C@@H](CC(=O)O)C(=O)O)cc(-c4cc(S(N)(=O)=O)ccc4O)c3O)[nH]c2c1	nt	nt	nt	17%
CCOC(=O)C1CCN(C(=O)C(C)(C)NC(=O)Nc2ccc(N)cc2)CC1	nt	nt	nt	8%
SMILES	GPR32 ag	FH mod	SKOV3 invasion	NTMT1 inh
CSC[C@H]1CN(Cc2c[nH]c3c(N)ncnc23)C[C@@H]1O	nt	nt	nt	-2%
O=C(c1ccccc1F)N1c2nc(-c3ccco3)nn2C2(CCCCC2)[C@@H]2CCCC[C@@H]21	-48	-17%	i	50µM*
Cc1ccccc1Cn1c(C(=O)O)c(CNCc2cccc(F)c2)c2ccccc21	-14	-9%	i	1%
O=C(CSc1nc2c(c(=O)[nH]1)CCC2)Nc1cc(C(F)(F)F)ccc1Cl	83*	-5%	2%	2%
CCOc1ccccc1NC(=O)CSc1nnc(N)s1	-1	-10%	-8%	16%
Cc1cccc(C)c1-n1c(SCC(=O)Nc2ccc(C(=O)O)cc2)nnc1-c1ccc([S+](=O)([O-])N2CCCC2)cc1	nt	nt	nt	-7%
COc1cc2[nH]c(=O)n(CCCCCC(=O)N3CCN(c4cccc(C(F)(F)F)c4)CC3)c(=O)c2cc1OC	63*	?	-8%	0%
Cc1ccc(Cl)cc1-n1ncc2c(N3CCC(C)CC3)ncnc21	62*	-11%	11%	7%
C/C(O)=C(\C#N)C(=O)Nc1ccc(C(F)(F)F)cc1	nt	nt	nt	-16%
CCc1ccc2[nH]cc(S(=O)(=O)c3ccc(C(C)C)cc3)c(=O)c2c1	65*	10%	-3%	10%
CCOC(=O)c1ccc(NC(=O)c2cnc(N3CCCC3)nc2C)cc1	96*	-5%	2%	8%
O=C(NCc1ccccc1)c1nc(S(=O)(=O)Cc2ccccc2)ncc1Cl	-21	-9%	?	-1%
COC(=O)c1c(NC(=O)CCCOc2ccc(C)cc2)sc2c1CCCC2	8	27%	2%	-6%
COc1ccc2nc3sc(C(=O)NCCc4ccc(Cl)cc4)cc3cc2c1	-1	0%	17%	?
CO[C@@H](Cc1ccc(OCCc2nc(-c3ccccc3)oc2C)c2ccsc12)C(=O)O	nt	?	nt	-5%[57.5 µM]
Cc1ccc(-c2nc3scc(CCNS(=O)(=O)c4ccc(F)c(C)c4)n3n2)cc1	20	-13%	i	5%
COc1ccc(NC(=O)c2sc3nc4c(cc3c2N)CCCCCC4)cc1	74*	-27%	?	?
C=Cc1ccc(Cn2c(C(=O)O)c(CNCCc3ccco3)c3ccc(C)cc32)cc1	88*	-12%	i	2%
O=C1NC(=O)C(c2cnc3ccccn23)=C1c1cn2c3c(cccc13)CN(C(=O)N1CCOCC1)CC2	nt	-3%[53.3 µM]	-12%	?

Assay outcomes: PubChem BioAssay, National Center for Advancing Translational Sciences (NCATS)
